The full list was thinned out, with hits kept by preference.
TDP1 cell noCPT: qHTS for Inhibitors of human tyrosyl-DNA phosphodiesterase 1 (TDP1): qHTS in cells in absence of CPT | Potency, µM (doses to about 46.2 µM), inactives show at the top dose activity change, negative = growth inhibition, hits mostly inhibitors | hit rate 15% among 420,000 | DT40 Tdp1-/- hTDP1 cells, no CPT, ATP luminescence, 48 h; also: potency is read from the fitted curve at half-maximal effect; nearly all actives have a fitted effect of over 55% in size
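Compound effects on proliferation are scored in DT40 Tdp1-/-;hTDP1 cells in the absence of CPT. ATP levels (CellTiter-Glo luminescence) are recorded after a ≥48 hr, 37 °C incubation.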
HT1080 IDH1KD tx: toxicity to HT-1080 IDH1 knockdown cells (counter line); AID 686971; hit rate 2% among 360,000; Potency, µM (series often up to 46.1 µM), for the others: at the highest dose activity, negative = toxicity, hits mostly cytotoxic; HT-1080 IDH1 knockdown viability, ATP luminescence, 48 h;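 also: potency is read from the fitted curve at half-maximal effect; 0% = DMSO wells and -100% = cell-free medium wells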
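% activity derives from luminescence (CellTiter-Glo), normalised to DMSO and no-cell wells. HT-1080-IDH1KD cells, 750/well, had 48 h compound exposure at 37 °C.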
ALOX12 inh: blocks human arachidonate 12S-lipoxygenase; P18054; purified 12hLO, xylenol orange hydroperoxide absorbance; Potency, µM (doses to about 108 µM), for inactives: at the top dose activity change, negative = inhibition, actives largely listed as inhibitors; hit rate 1.1% among 580,000; AID 1671190; also: potency is read from the fitted curve at half-maximal effect
Target sequence (P18054 whole entry, looked up): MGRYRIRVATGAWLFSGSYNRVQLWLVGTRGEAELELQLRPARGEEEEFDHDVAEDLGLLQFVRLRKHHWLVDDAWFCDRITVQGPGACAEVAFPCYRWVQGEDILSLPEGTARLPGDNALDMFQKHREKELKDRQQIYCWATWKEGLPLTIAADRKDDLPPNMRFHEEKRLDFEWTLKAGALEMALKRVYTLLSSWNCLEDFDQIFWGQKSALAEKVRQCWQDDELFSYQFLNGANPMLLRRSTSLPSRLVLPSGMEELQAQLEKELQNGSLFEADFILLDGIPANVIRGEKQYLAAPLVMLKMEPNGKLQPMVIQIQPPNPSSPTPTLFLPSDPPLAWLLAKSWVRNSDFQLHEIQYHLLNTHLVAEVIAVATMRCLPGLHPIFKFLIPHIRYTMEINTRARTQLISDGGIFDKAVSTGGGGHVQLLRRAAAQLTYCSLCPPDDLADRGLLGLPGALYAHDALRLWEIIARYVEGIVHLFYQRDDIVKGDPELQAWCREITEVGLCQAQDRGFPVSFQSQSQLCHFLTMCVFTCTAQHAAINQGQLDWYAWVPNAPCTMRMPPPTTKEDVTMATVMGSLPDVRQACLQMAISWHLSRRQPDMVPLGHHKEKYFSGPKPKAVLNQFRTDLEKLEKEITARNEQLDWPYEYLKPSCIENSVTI
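Purified human 12hLO at 150 nM in 25 mM Hepes, 0.01% Triton X-100, pH 7.0, preincubated 15 min at room temperature with compound. Reaction started with 40 uM arachidonic acid, 30 min at room temperature. Hydroperoxide measured by Fe-xylenol orange, 573/405 nm absorbance ratio.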
IL1B secr inh: inhibitors of inflammasome signaling (IL-1 beta secretion) | THP-1 LPS/ATP IL-1B secretion, AlphaLISA, 16 h; active compounds read low | activity change, % at 57.5 µM | hit rate 4.7% among 360,000 | AID 743279; in the data active = activity change below about -50%; inconclusive = mostly about -30% to -49%
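THP-1 cells pretreated 1 hr with compounds (up to 57.5 uM final), then stimulated with LPS (250 ng/mL final) plus ATP (1.25 mM final); secreted IL-1B measured by AlphaLISA after 16 hr, decreased signal indicating inhibition.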
HT1080-NT tox: kills 2HG-producing HT-1080-NT fibrosarcoma cells. HT-1080-NT fibrosarcoma viability, CellTiter-Glo ATP luminescence, 48 h. Potency, µM (titrated, usually from 46.1 µM), for inactives: at the highest dose activity, negative = less viability, actives largely listed as cytotoxic. hit rate 1.6% among 360,000;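 also: NT is the 2HG producing partner of a matched IDH1 knockdown line; potency is read from the fitted curve at half-maximal effect; 0% = DMSO-treated cells and -100% = media-only wells without cells; nearly all actives have a fitted effect of over 55% in size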
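Read-out is CellTiter-Glo luminescence after 10 minutes at room temperature, following 48 hours' compound treatment of HT-1080-NT cells (750 cells/well, RPMI, 5% FBS, 37 degrees C).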
DT40 TDP1 CPT: DT40-hTDP1 cell growth loss with CPT | chicken DT40 Tdp1-/-;hTDP1 cells + 20 nM CPT, ATP luminescence, 48 h | hit rate 12% among 420,000 | Potency, µM (top dose mostly 46.2 µM), for inactives: at the top dose activity change, negative = growth inhibition, actives largely listed as inhibitors; also: potency is read from the fitted curve at half-maximal effect; nearly all actives have a fitted effect of over 55% in size
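Chicken DT40 Tdp1-/- cells stably complemented with human TDP1 were seeded at 400 cells/well in medium containing 20 nM camptothecin, exposed to pin-transferred compounds, and grown at 37 °C for at least 48 hr. Viability was read as ATP luminescence.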
* marks the source's active call; other numbers are inactive results; i = inactive; ? = inconclusive; . = no result given; [ ] = another dose, or the depositor's remark. Unless noted, calls follow the shape of the dose curve; as a rule, active = well fitted curve in the direction sought with a large enough effect; inconclusive = small, poorly fitted or top-dose-only effect, or another doubt; inactive = no such curve, though single readings can be large; an effect the other way counts as inactive or inconclusive. Unless noted, % is scaled to controls: 0 for no effect and ±100 for the full control effect.

SMILES	TDP1 cell noCPT	HT1080 IDH1KD tx	ALOX12 inh	IL1B secr inh	HT1080-NT tox	DT40 TDP1 CPT
CC1CCc2c(c(-c3ccccc3O)nc3ccc4ccccc4c23)C1 (stereo not given)	.	.	-12%	.	.	.
COc1cccc(-c2c(C#N)c(N)nc3c2c(C)nn3-c2ccccc2)c1O	?	-28%	?	-5	-23%	?
Cc1ccc(NC(=O)CSc2ncc(S(=O)(=O)c3ccc(C(C)C)cc3)c(=O)[nH]2)cc1C	.	.	45µM*	.	.	.
CC(=O)c1c(C)oc2c1cc(NS(=O)(=O)c1ccc(C(C)(C)C)cc1)c1ccccc12	21µM*	.	-28%	.	.	?
O=C(N/N=C(\Cc1ncc[nH]1)c1ccccc1)c1ccccc1	.	.	-2%	.	.	.
CCOc1ccc(CC(=O)N2CC(c3nnc(-c4ccncc4)o3)C3(CCOCC3)C2)cc1 (stereo not given)	.	.	32%	.	.	.
CC1=C(c2ccc(Cl)cc2)[N+](=O)C(C)(C)N1[O-]	?	7%	-10%	-3	-5%	16µM*
O=C(O)c1ccccc1-c1ccc(/C=c2\sc3nc4cc(Br)cnc4n3c2=O)o1	18µM*	-1%	.	-3	5%	16µM*
Cc1cccc(CSc2nnc(CCCCCNC(=O)OC(C)(C)C)o2)c1	16µM*	-24%	0%	15	-4%	?
Cc1nc2c(c(-c3ccc(O)cc3)n1)CN(C(=O)c1ccc(C(F)(F)F)cc1)CC2	.	.	12%	.	.	.
O=C(NCCc1ccc(F)cc1)c1cccc2c1C(=O)c1ccc(N3CCC(Cc4ccccc4)CC3)cc1S2(=O)=O	?	-1%	.	9	3%	?
CCN(CCCNC(=O)c1cc2cc3cc(OC)ccc3nc2s1)c1cccc(C)c1	?	.	-11%	.	.	-26%
CCOc1cc(/C=C/C(=O)c2ccc(C)cc2)cc(Br)c1O	.	.	40µM*	.	.	.
CC(OCC(O)CN(C)Cc1nc2ccccc2c(=O)[nH]1)c1ccc(Cl)cc1 (stereo not given)	?	?	-12%	?	-10%	18µM*
N=c1oc2ccc(Cl)cc2cc1C(=O)NC1CCCCCC1	21µM*	29%	?	.	?	26µM*
O=C(NCCc1c[nH]c2ccccc12)C(=O)NCC1OCCN1S(=O)(=O)c1ccccc1 (stereo not given)	?	-1%	-16%	1	1%	?
CC12CC3(C)CC(C)(C1)CC(NC(=O)N1CCCC1)(C2)C3	13µM*	0%	-1%	-13	0%	?
CC1=NN(C(=O)c2ccc(Cn3nc(C)c([N+](=O)[O-])c3C)cc2)C(O)(C(F)(F)F)C1 (stereo not given)	-20%	1.8µM*	12%	6	4.5µM*	?
COc1cccc(/C=N/Nc2nn3cnnc3c3ccccc23)c1O	1.2µM*	?	i	54	-11%	2.6µM*
CCN(CC)c1ccc(C2C(C(=O)OC(C)C)C(=O)CC(C)(O)C2C(=O)OC(C)C)cc1 (stereo not given)	13µM*	-2%	-3%	-10	-3%	15µM*
CC(C)N1CCN(C2CCOC3(CCN(C(=O)Nc4ccccc4)CC3)C2)CC1 (stereo not given)	.	.	-15%	.	.	.
CC1=CC(C)(C)N2C(=O)C3(SCC(=O)N3c3ccc(F)cc3)c3cc(C)cc1c32 (stereo not given)	10µM*	-4%	7%	-16	-16%	29µM*
COc1ccc(CC(=O)Nc2nc(C)cs2)cc1	12%	7%	4%	5	18%	7%
COCCNCc1ccc(-c2cccc(Cl)c2)o1	.	.	61%	.	.	.
CCn1cc2nc(SCc3cc(C)ccc3C)n(CCc3ccccc3)c(=O)c2n1	18µM*	.	-18%	.	.	21µM*
SMILES	TDP1 cell noCPT	HT1080 IDH1KD tx	ALOX12 inh	IL1B secr inh	HT1080-NT tox	DT40 TDP1 CPT
O=C(CCc1nc2ccccc2c(=O)[nH]1)Nc1ccc(Cl)c(Cl)c1	?	?	?	0	-14%	-23%
Cc1ccccc1CN1CCc2nc(Nc3ccc4c(c3)OCCO4)ncc2C1	21µM*	.	-24%	.	.	23µM*
Cc1ccccc1-c1nc(CN2CCCC(C(=O)NCc3ccc(Cl)cc3)C2)c(C)o1 (stereo not given)	?	.	?	.	.	-23%
COCCOC(=O)C1=C(C)NC(=O)NC1c1cn(-c2ccccc2)nc1-c1cccs1 (stereo not given)	-24%	1%	7%	-4	1%	-1%
CC(C)CN(C(=O)COC(=O)c1cnc(Cl)c(Cl)c1)c1c(N)n(Cc2ccccc2)c(=O)[nH]c1=O	-10%	-6%	-2%	-96*	-2%	-24%
Cc1ccc(CNC(=O)C(=O)Nc2c3c(nn2-c2ccccc2)CSC3)cc1	-22%	.	-45%	.	.	?
Cc1ccccc1C(=O)OCc1cc(=O)n2nc(C(C)C)sc2n1	-23%	.	?	.	.	3%
COc1ccc(-c2ccc(C(=O)NCCN(C)C)c3occc23)c(C)c1	?	18µM*	?	-9	29µM*	?
O=C(C1=C[C@@H](c2ccc(Br)cc2)C[C@@H](OCCCCO)O1)N1CCN(Cc2ccc3c(c2)OCO3)CC1	?	-2%	-21%	?	-14%	?
CCOc1ccc(C(=O)COC(=O)CCC(=O)c2ccc(Cl)cc2)cc1	.	.	11%	.	.	.
CCOC(=O)c1cnc(-n2nc(C)cc2C)nc1Nc1ccc(O)cc1	2.9µM*	9%	?	0	15%	2.3µM*
COc1ccc(CC(N)c2csc(NC(=O)CCc3ccccc3)n2)cc1 (stereo not given)	21µM*	?	-7%	?	?	23µM*
CCN(CC)CCCNC(=O)c1cn(CC)c2cc(N3CCN(C(=O)c4ccco4)CC3)c(F)cc2c1=O	0%	9%	-4%	-5	4%	-18%
Oc1oc(-c2ccccc2)nc1C=Nc1cccc2ccccc12	16µM*	-16%	-2%	13	?	?
CC(NC(=O)c1ccco1)c1cccc2ccccc12 (stereo not given)	-33%	-1%	-15%	10	2%	?
COc1cccc(C(=O)Nc2ccc3c(N4CCOCC4)ncnc3c2)c1	.	.	22%	.	.	.
O=C1Cc2c(-c3ccccc3Oc3ccccc3)n[nH]c2CN1Cc1ccccc1	.	.	10%[176 µM]	.	.	.
O=C(CCc1cccs1)NC1CCCC1	.	.	7%	.	.	.
CC(C)C[C@H]1CNC(=O)C(=O)N1C[C@@H]1CCCN1C[C@H](CC(C)C)N1C[C@H](Cc2ccccc2)N(CCc2ccccc2)C(=O)C1=O	?	8%	-23%	-6	-13%	?
O=C(Nc1cc(Cl)ccc1Cl)C1CC2CC3CCC1C3C2 (stereo not given)	.	.	33%	.	.	.
CCOC(=O)c1cnc(-n2nc(C)cc2C)nc1Oc1ccc(C#N)cc1	-27%	5%	0%	15	13%	-11%
COc1ccc([N+](=O)[O-])cc1NC(c1nnc(-c2ccccc2)o1)c1ccccc1F (stereo not given)	10%	.	-16%	.	.	15%
COc1cc(-c2noc(C)c2-c2ccc3[nH]ccc3c2)cc(OC)c1OC	1.8µM*	0.037µM*	.	57	1µM*	1.5µM*

Screening data (PubChem)
